{"source": "paper PMC7862700", "about": "“An all-to-all approach to the identification of sequence-specific readers for epigenetic DNA modifications on cytosine”", "assay_in_all_cases": "DAPPL (digital affinity profiling via proximity ligation, sequencing); 10 mM Tris-HCl pH 7.5, 50 mM NaCl, 1 mM DTT, 4% glycerol, room temperature, 30 min; GST-TFs on glutathione beads, 16-mer random dsDNA library, 0.1% formaldehyde crosslink after washing; high values mean tight binding", "conditions_in_all_cases": "protein: recombinant; tags: N-terminal GST; dsDNA, one strand shown", "key": {"ELK4": {"target": "T1, ELK4 (Homo sapiens, UniProt P28324-2 1-405)", "T1 sequence": "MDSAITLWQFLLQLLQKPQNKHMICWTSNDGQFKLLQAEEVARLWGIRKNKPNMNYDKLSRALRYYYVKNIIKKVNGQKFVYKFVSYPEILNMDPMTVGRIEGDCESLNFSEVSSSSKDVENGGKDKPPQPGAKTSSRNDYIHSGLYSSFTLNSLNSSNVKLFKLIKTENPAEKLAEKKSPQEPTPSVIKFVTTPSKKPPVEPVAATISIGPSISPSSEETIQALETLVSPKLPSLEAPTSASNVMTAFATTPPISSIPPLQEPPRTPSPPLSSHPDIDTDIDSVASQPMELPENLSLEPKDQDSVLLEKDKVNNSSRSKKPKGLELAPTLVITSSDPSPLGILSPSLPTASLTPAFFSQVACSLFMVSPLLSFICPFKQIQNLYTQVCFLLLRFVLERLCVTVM", "summary_of_the_method": "(§1)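 GST fusions of human transcription factors were expressed in yeast and captured with glutathione beads. Once given DNA barcodes and pooled alongside a tag-only sample, they were incubated for 30 min at room temperature with 200 nmole of a random double-stranded 16-mer DNA library in Tris/NaCl/DTT/glycerol buffer, then washed, crosslinked (0.1% formaldehyde), proximity-ligated, PCR-amplified and sequenced on an Illumina NextSeq500. The binding signal of each hexamer is its read frequency for a factor divided by its frequency for the tag-only sample.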"}, "ELF3": {"target": "T2, ELF3 (Homo sapiens, UniProt P78545 1-371)", "T2 sequence": "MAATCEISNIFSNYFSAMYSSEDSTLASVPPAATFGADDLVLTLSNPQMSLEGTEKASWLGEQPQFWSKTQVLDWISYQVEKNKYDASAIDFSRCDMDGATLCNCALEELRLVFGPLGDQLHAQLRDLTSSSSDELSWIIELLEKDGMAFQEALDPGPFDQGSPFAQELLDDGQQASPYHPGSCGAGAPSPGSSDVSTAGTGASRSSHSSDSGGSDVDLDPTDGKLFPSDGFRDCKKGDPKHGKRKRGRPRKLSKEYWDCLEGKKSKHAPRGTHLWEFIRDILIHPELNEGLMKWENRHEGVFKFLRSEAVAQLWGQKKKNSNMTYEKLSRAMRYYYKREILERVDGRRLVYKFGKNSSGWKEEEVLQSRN", "summary_of_the_method": "as §1"}, "ETV1": {"target": "ETV1 (Homo sapiens, UniProt P50549 1-477)", "sequence (P50549 whole entry)": "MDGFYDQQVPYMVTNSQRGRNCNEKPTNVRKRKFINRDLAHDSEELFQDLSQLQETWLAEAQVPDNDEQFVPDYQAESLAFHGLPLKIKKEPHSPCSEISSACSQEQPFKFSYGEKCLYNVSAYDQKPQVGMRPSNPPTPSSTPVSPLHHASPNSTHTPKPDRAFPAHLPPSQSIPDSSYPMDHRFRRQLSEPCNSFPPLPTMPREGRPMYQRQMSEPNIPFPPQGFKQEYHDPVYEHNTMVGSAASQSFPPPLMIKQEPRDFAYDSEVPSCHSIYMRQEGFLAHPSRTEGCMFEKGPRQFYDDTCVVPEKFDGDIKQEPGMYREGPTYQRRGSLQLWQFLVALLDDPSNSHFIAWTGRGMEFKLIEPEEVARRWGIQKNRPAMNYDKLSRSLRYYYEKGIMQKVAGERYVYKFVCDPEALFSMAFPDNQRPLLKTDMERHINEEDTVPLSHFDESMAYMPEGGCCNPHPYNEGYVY", "summary_of_the_method": "as §1"}, "ERF": {"target": "T3, ERF (Homo sapiens, UniProt P50548 1-548)", "T3 sequence": "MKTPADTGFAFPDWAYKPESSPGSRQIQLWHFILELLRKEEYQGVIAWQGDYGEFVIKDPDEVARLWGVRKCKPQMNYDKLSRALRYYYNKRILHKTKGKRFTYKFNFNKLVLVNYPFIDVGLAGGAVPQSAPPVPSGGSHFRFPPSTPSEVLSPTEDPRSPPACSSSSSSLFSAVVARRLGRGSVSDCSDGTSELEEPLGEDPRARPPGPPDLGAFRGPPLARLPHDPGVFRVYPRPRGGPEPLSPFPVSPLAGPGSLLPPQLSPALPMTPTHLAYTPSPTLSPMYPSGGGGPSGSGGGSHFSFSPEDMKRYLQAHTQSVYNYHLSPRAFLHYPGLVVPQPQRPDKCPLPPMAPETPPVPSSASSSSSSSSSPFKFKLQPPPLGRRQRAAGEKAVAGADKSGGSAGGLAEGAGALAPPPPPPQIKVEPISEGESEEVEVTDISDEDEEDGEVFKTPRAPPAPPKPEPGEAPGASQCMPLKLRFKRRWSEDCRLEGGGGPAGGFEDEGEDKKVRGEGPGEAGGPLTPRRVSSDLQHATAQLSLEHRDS", "summary_of_the_method": "as §1"}, "ETV3L": {"target": "T4, ETV3L (Homo sapiens, UniProt Q6ZN32 1-361)", "T4 sequence": "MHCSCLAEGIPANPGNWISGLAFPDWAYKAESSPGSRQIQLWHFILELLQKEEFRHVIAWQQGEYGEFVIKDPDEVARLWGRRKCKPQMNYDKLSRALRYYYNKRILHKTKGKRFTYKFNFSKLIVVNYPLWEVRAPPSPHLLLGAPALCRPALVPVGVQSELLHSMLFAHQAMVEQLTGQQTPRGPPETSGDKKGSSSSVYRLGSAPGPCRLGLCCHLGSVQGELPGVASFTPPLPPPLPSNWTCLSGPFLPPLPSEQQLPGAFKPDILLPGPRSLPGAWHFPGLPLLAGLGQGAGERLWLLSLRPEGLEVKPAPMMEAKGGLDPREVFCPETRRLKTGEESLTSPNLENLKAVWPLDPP", "summary_of_the_method": "as §1"}, "ETS2": {"target": "T5, ETS2 (Homo sapiens, UniProt P15036 1-469)", "T5 sequence": "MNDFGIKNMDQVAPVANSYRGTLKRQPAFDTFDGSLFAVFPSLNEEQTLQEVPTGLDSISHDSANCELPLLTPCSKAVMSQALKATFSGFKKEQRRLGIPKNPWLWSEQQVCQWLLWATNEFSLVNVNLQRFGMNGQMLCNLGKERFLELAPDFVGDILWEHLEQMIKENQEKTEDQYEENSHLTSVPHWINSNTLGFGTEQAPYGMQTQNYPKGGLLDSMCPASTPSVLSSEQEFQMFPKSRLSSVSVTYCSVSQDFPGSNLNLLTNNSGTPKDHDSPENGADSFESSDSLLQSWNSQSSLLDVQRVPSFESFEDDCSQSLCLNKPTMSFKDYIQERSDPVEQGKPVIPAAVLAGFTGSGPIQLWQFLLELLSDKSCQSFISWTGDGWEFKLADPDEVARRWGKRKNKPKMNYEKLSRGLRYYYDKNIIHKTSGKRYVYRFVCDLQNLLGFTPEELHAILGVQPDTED", "summary_of_the_method": "as §1"}, "SPDEF": {"target": "T6, SPDEF (Homo sapiens, UniProt O95238 1-335)", "T6 sequence": "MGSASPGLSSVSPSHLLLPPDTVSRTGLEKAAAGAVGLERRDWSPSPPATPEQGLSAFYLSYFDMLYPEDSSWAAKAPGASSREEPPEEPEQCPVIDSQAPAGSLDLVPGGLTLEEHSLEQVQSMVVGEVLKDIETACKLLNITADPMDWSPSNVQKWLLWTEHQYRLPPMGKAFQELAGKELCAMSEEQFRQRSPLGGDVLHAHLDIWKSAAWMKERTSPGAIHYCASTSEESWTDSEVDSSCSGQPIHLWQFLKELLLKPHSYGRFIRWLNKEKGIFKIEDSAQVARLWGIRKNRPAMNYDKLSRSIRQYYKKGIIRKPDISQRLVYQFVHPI", "summary_of_the_method": "as §1"}, "ETV7": {"target": "T7, ETV7 (Homo sapiens, UniProt Q9Y603 1-341)", "T7 sequence": "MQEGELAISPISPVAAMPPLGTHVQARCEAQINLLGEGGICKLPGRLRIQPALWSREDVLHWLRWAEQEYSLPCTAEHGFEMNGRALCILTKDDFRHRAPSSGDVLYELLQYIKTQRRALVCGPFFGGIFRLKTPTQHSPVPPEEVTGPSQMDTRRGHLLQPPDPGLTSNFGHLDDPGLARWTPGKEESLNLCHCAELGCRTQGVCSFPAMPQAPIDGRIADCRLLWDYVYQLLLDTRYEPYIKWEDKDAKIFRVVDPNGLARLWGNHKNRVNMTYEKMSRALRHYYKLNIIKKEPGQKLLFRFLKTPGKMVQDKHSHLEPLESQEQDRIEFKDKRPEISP", "summary_of_the_method": "as §1"}, "ETV3": {"target": "T8, ETV3 (Homo sapiens, UniProt P41162-2 1-143)", "T8 sequence": "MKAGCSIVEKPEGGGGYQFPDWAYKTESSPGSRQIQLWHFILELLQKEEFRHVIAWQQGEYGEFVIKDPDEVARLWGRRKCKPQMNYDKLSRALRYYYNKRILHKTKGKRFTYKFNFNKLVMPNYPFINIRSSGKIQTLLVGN", "summary_of_the_method": "as §1"}, "ETV6": {"target": "ETV6 (Homo sapiens, UniProt P41212 1-452)", "sequence (P41212 whole entry)": "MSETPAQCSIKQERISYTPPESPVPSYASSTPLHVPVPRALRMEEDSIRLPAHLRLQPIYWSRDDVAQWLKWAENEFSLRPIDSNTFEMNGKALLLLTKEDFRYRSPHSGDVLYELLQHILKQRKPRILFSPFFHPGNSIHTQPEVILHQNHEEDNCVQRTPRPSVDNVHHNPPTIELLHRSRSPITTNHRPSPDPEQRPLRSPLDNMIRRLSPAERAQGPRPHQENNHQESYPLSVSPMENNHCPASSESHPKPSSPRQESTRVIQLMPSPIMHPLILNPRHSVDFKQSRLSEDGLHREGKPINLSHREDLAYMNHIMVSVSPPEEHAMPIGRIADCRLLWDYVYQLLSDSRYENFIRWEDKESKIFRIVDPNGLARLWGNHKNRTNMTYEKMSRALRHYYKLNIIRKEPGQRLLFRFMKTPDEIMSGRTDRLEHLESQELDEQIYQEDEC", "summary_of_the_method": "as §1"}}, "data": [{"sequence": "GCTGGT", "values": [{"measurement": "binding signal", "setting": "ELK4", "value": "1.45 fold enrichment (6-mer frequency, TF over GST control)"}, {"measurement": "binding signal", "setting": "ELF3", "value": "1.16 fold enrichment (6-mer frequency, TF over GST control)"}, {"measurement": "binding signal", "setting": "ETV1", "value": "1.02 fold enrichment (6-mer frequency, TF over GST control)"}, {"measurement": "binding signal", "setting": "ERF", "value": "1.14 fold enrichment (6-mer frequency, TF over GST control)"}, {"measurement": "binding signal", "setting": "ETV3L", "value": "1.19 fold enrichment (6-mer frequency, TF over GST control)"}, {"measurement": "binding signal", "setting": "ETS2", "value": "1.17 fold enrichment (6-mer frequency, TF over GST control)"}, {"measurement": "binding signal", "setting": "SPDEF", "value": "1.2 fold enrichment (6-mer frequency, TF over GST control)"}, {"measurement": "binding signal", "setting": "ETV7", "value": "1.17 fold enrichment (6-mer frequency, TF over GST control)"}, {"measurement": "binding signal", "setting": "ETV3", "value": "1.29 fold enrichment (6-mer frequency, TF over GST control)"}, {"measurement": "binding signal", "setting": "ETV6", "value": "1.13 fold enrichment (6-mer frequency, TF over GST control)"}]}]}
